# Compound activity from PubChem BioAssay.
# Bim-Bcl-2: inhibitors of Bim-Bcl-2 interaction, human | P10415 | Bead-based flow cytometry, Bim peptide-Bcl-2 binding | inhibition, % at 10 µM | actives 0.06% (n = 190,000); in the data active means inhibition above about 40%;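 further: 0% = no compound wells with probe peptide and 100% = reference peptide inhibitor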
# Bim-Bcl-B: human Bim-Bcl-B interaction inhibition | Q9HD36 | inhibition, % at 10 µM | actives 0.073% (n = 190,000) | bead-based flow cytometry, Bim peptide-Bcl-B binding;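 further: 0% = tracer peptide without compound and 100% = reference inhibitor peptide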
# Bcl-W Bim block: human Bim-Bcl-W interaction inhibition. Q92843. bead-based flow cytometry, Bim peptide-Bcl-W binding. inhibition, % at 10 µM. actives 0.02% (n = 190,000). AID 952;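 further: 0% = bound tracer without compound and 100% = peptide blocker; higher means less fluorescent Bim peptide bound to Bcl-W beads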
# Target sequence (Q92843 whole entry, looked up): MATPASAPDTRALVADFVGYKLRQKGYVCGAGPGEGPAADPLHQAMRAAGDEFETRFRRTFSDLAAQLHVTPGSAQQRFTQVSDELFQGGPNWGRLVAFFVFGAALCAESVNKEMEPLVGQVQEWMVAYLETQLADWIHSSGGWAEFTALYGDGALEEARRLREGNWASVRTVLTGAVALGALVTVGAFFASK
# Bim-Bfl-1: human Bim-Bfl-1 interaction inhibition; actives 0.12% (n = 190,000); inhibition, % at 10 µM; Bead-based flow cytometry, Bim-Bfl-1 binding inhibition;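 further: 0% = wells without compound plus tracer and 100% = blocker peptide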
# Target sequence (Q16548 whole entry, looked up): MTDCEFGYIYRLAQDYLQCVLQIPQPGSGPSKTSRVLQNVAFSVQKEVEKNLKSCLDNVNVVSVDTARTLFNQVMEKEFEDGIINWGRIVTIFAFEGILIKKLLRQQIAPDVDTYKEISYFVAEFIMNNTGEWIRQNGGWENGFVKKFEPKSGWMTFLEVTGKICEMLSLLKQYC
# Bim-Bcl-XL: inhibitors of Bim-Bcl-XL interaction, human; AID 1007; actives 0.04% (n = 190,000); Bim peptide-Bcl-XL binding, bead flow cytometry, fluorescence; inhibition, % at 10 µM; Q07817
# The depositor's hits bear a star; . = no result given. A selection: hits, their analogues and other compounds. The true share with any hit is near 0.2%. Unless noted, no stated cut-off is given here; in the data, active means inhibition above about 40%.
SMILES,Bim-Bcl-2,Bim-Bcl-B,Bcl-W Bim block,Bim-Bfl-1,Bim-Bcl-XL
CC1=CN2C(=NC(=O)CC2(C)C(=O)N(CC(=O)NC2CCCC2)c2ccccc2C)C=C1 (stereo not given),-2,-11,-5,-2,-6
CCSc1ccccc1C(=O)Nc1nc2ccccc2c(=O)[nH]1,-4,-7,0,-7,-5
O=C(NC(=S)N1CCc2ccccc21)c1ccc(Br)o1,-3,-5,-1,-2,-3
Cc1cc(NC(=O)CCCC(=O)NCc2ccccc2)no1,51*,43*,0,27,1
O=C(COc1ccc(F)cc1Br)NCc1ccccn1,4,-1,0,-1,-1
COc1ccc(S(=O)(=O)NCCOc2cccc3cccnc23)cc1OC,76*,65*,0,44*,3
Cc1c(N=C2C=CC(=O)c3ccccc32)c(=O)n(-c2ccccc2)n1C,16,-12,10,53*,2
CN1CCN(C2=C(Cl)C(=O)C(c3cnc(N4CCCCC4)s3)=C(Cl)C2=O)CC1,44*,58*,30,54*,26
Cc1ccc(/C=C/c2nnc(-c3ccc(C)cc3)o2)cc1,0,1,0,0,1
O=C(N/N=C/c1ccc(O)c(O)c1O)/C(=C/c1ccc([N+](=O)[O-])cc1)NC(=O)c1ccccc1,21,9,27,41*,5
CCN(CC)c1ccc(NC2=C(Cl)C(=O)c3ccccc3C2=O)cc1,16,-39,21,70*,-6
CCN1/C(=C/c2ccc3cc(C)ccc3[n+]2CC)Sc2cc(C)ccc21,6,-25,4,1,2
CC(C)Oc1ccc(C(CC(=O)O)NC(=O)C2CCCCC2)cc1 (stereo not given),0,0,-2,-1,-4
COc1ccc(-c2onc(C)c2-c2ccccc2)c(O)c1,-5,-2,0,-10,-3
Cc1ccc(SCc2c(-c3ccccc3)nn(C)c2Cl)cc1,3,2,1,0,4
COc1ccc(N2CCN(C(=O)c3cc(=O)[nH]c4ccccc34)CC2)cc1,80*,74*,1,58*,8
CC(=O)c1ccc(-n2nncc2C(C)(C)C)cc1,3,0,1,5,0
CCN(CC)c1ccc(NC(=O)C2CC3CCC2C3)cc1 (stereo not given),-6,-10,2,-5,-6
Cc1cc(C)c2c(c1)[C@@H]1C=CC[C@@H]1[C@H](c1ccc(S(=O)(=O)N3CCOCC3)cc1)N2,21,6,25,53*,10
CCOC(=O)CSC1=NC(=O)/C(=C\c2ccc(Cl)cc2)S1,-1,0,1,46*,-2
O=C(N=Nc1c(O)[nH]c2ccc([N+](=O)[O-])cc12)c1cc(-c2ccccc2Cl)nc2ccccc12,-2,-8,-7,-9,-4
O=[N+]([O-])c1cc(C(F)(F)F)cc([N+](=O)[O-])c1NCc1cccnc1,-5,-9,-6,-7,-10
O=C(OCC(=O)c1ccc[nH]1)c1ccccc1,79*,74*,1,52*,2
COc1cc2[nH]c(=S)nc(NC3CCCC3)c2cc1OC,18,27,31,27,44*
CC(C)(C)C1CCC(=NNC(=O)c2cc3c(s2)CCCC3)CC1 (stereo not given),29,26,41*,44*,43*
SMILES,Bim-Bcl-2,Bim-Bcl-B,Bcl-W Bim block,Bim-Bfl-1,Bim-Bcl-XL
CN(CC(=O)NCc1ccncc1)S(=O)(=O)c1ccccc1,-1,-6,-8,-5,-16
c1coc(C2Nc3cccc4cccc(c34)N2)c1,16,4,36,42*,11
CNc1ccc(Br)cc(C(=O)/C=C/c2ccc(OC)cc2OC)c1=O,25,3,27,41*,28
COc1ccc(Cl)cc1-n1c(C)cc(C(=O)O)c1C,-13,-36,4,-11,-9
COc1ccc2c3c(cccc13)C(=O)N(O)C2=O,-6,1,5,-15,4
C=CCNc1nc(=S)[nH]c2cc(OC)c(OC)cc12,3,16,12,1,19
Nc1ccc(N2CCN(c3ccc(F)cc3)CC2)cc1,5,-2,4,9,0
Cc1cc[n+]2cc(-c3cccc([N+](=O)[O-])c3)c(-c3cccc([N+](=O)[O-])c3)cc2c1,12,43*,14,10,8
c1ccc(-c2ccccc2OCCn2cncn2)cc1,-2,-2,0,-2,-1
COc1ccccc1-n1c(-c2cc(-c3ccc(F)cc3)n[nH]2)n[nH]c1=S,44*,24,47*,38,16
COc1ccc(Nc2nc(-c3c(C)nc4ncccn34)cs2)cc1,8,12,17,15,36
COc1cccc(OC(=O)CSc2nnc(-c3ccccc3Br)o2)c1,-8,-1,3,-7,-1
COc1cccc2c1C(=O)c1c(O)c3c(c(O)c1C2=O)C[C@@](O)(C(=O)CO)C[C@@H]3O[C@H]1C[C@H](N)[C@H](O)[C@H](C)O1,54*,86*,59*,60*,57*
CCOC(=O)C1(C/C(C)=N/NC(N)=O)CC(C)(C)OC1=O (stereo not given),0,-5,0,2,-3
CCOC(=O)N1CCN(c2cc(NCCC(=O)O)c3c4c(onc24)-c2ccccc2C3=O)CC1,31,38,39,43*,40*
CCOc1cc(S(=O)(=O)Nc2ccccn2)ccc1F,89*,.,22,.,28
COc1ccc(C2=Nn3c(nnc3-c3ccco3)SC2)cc1OC,14,26,29,8,44*
CNC(=S)N(Cc1cccs1)Cc1cc2ccc(OC)cc2[nH]c1=O,30,29,26,47*,35
CNCc1ccccc1Sc1ccc(O)c(O)c1,17,1,21,46*,6
Cc1ccc(NC(=O)CSc2nc3ccccc3c(=O)n2CCCN2CCCCC2)cc1Cl,62*,71*,29,25,26
O=C(CCc1ccccc1)N1CCN(c2ccccn2)CC1,15,43*,21,9,16
Nc1ccc(N2CCCCCC2)cc1,19,10,30,43*,6
Cc1ccc(NC(=O)CC2C(=O)N(Cc3ccccc3)C(=S)N2NC(=O)c2ccccc2)c(C)c1 (stereo not given),-12,-12,-7,-10,-8
COC(=O)/C(=C/c1ccc(F)cc1)NC(C)=O,28,48*,-4,1,0
Cc1cc(N/C(=N/S(=O)(=O)c2ccc(F)cc2)c2ccccc2)n(-c2ccccc2)n1,-1,-2,-2,-2,-2
CNc1ccc(Br)cc(C(=O)/C=C/c2cc(OC)ccc2OC)c1=O,25,-21,22,42*,26
Cc1ccc(-c2cc(-c3ccc(Cl)cc3)c(C#N)c(N)n2)o1,1,1,1,24,3
NC(=O)CSc1nccn1Cc1ccc2c(c1)OCO2,-3,-5,-3,3,-4
CCOc1c(Cl)cc(CNc2ccc(S(N)(=O)=O)cc2)cc1OC,1,-3,3,2,0
